rCAG binder – binders of r(CAG) RNA repeats, primary screen, biochemical, fluorescence; hit rate 1.3% among 370,000; inhibition, % at 3 µM; r(CAG) RNA repeat, TO-PRO-1 dye displacement fluorescence;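 active = inhibition above the plate cutoff, the mean of all test compounds on that plate plus 3 SD, cut at about 35% in these data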;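 note: 0% = DMSO alone and 100% = 100 µM mitoxantrone as full dye displacement; higher means more dye released from RNA so lower well fluorescence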
ABCB6 inh MLPCN – ABCB6 transporter inhibitors, primary screen, K562-ABCB6 cells, flow cytometry, MLPCN library | ATP-binding cassette sub-family B member 6 (Homo sapiens), Q9NP58 | K562-ABCB6 porphyrin accumulation, 1 h; hits give low values | fluorescence ratio to DMSO, % at 10 µM | hit rate 0.19% among 360,000 | AID 602162, 2011;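 active = fluorescence ratio to DMSO below 75%, the collection mean minus 3 SD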;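 note: signal is porphyrin accumulated inside mitochondria; 100% equals median channel fluorescence of DMSO control wells; lower ratio means ABCB6 inhibition with less porphyrin fluorescence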
Target sequence (Q9NP58 whole entry, looked up): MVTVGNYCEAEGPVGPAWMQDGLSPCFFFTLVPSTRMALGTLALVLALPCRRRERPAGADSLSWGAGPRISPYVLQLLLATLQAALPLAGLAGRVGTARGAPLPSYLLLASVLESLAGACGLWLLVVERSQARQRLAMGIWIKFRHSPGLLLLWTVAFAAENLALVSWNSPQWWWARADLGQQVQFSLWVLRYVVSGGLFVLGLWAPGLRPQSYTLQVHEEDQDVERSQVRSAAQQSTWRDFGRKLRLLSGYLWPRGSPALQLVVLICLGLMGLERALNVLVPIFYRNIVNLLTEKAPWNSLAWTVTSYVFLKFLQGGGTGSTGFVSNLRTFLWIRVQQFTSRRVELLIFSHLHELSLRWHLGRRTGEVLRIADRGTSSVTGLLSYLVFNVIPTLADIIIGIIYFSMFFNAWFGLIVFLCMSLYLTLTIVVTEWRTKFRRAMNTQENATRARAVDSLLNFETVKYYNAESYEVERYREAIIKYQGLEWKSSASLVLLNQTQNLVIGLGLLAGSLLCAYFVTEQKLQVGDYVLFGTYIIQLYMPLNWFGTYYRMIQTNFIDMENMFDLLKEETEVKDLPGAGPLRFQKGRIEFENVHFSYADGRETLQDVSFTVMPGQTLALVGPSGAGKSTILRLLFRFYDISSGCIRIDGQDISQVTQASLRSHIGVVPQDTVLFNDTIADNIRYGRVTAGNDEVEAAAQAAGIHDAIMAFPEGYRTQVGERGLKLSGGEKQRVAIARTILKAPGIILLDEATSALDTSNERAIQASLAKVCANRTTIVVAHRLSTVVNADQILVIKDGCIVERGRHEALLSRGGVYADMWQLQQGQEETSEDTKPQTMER
Exocytosis inh – LAMP-1 surface exposure blockers, TALL-104 cells – cell-based, flow cytometry, MLPCN library, primary screen | TALL-104 LAMP-1 surface exposure; cells stimulated with thapsigargin and PMA | inhibition, % at 10 µM | hit rate 0.66% among 360,000;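 active = inhibition above about 55%, limit read from the data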
PG9 Ab binder – binders of HIV-1 gp120 antibody PG9, primary screen, biochemical, TR-FRET; HIV-1 gp120 / PG9 antibody interaction; TR-FRET gp120-PG9 antibody binding; inhibition, % at 6.7 µM; hit rate 0.43% among 360,000; AID 624416, 2012; in the data active = inhibition above about 8.5%
ABCB6 blocker 1 – ABCB6 transporter inhibitors, confirmation, K562-ABCB6 cells, flow cytometry, cherry pick 1; shares compounds with ABCB6 inh MLPCN; K562-ABCB6 porphyrin accumulation, 1 h; hits give low values; ratio response (% of DMSO), % at 10 µM; 700 tested, under 10 active;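 active = repeat-averaged ratio response below 75% of DMSO, the collection mean minus 3 SD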;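 note: median porphyrin fluorescence at 575 nm with 488 nm excitation from mitochondria; lower ratio means less porphyrin signal so ABCB6 inhibition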
* hit, by the source's call; · = not tested or not shown. Most compounds without a hit are left out; they make up all but 2.5% or so of the library.

SMILES | rCAG binder | ABCB6 inh MLPCN | Exocytosis inh | PG9 Ab binder | ABCB6 blocker 1
Cc1ccc(C)c(Cn2nnc3c(=O)[nH]c(C4CCN(C(=O)c5cccs5)CC4)nc32)c1 | 0.6 | 83.0 | 0.2 | 1.8 | ·
CCN(Cc1ccccc1)Cc1c(C)[nH]c2c(C)c(C)ccc2c1=O | 1.8 | 55.0* | -2.2 | 1.2 | 99.0
Cc1ccc([C@H]2C(C(=O)O)=CC[C@@H](c3cccc(C)c3)N2S(=O)(=O)c2ccc(C)cc2)cc1 | 9.7 | 101.0 | 0.5 | 1.0 | ·
O=C(NC1CCN(Cc2ccccc2)CC1)c1ccccc1Cl | -3.7 | 101.0 | 2.2 | -1.3 | ·
Clc1ccccc1-c1nnc2sc(C3COc4ccccc4O3)nn12 (configuration not stated) | 4.3 | 44.0* | 3.9 | 4.9 | 100.0
Cc1nc2ccc(-c3nc4ccccc4o3)cc2[nH]1 | 4.4 | 97.0 | 2.9 | -0.5 | ·
COc1ccc(CNS(=O)(=O)NCc2ccccc2F)cc1 | -2.0 | 70.0* | -0.4 | 0.5 | 96.0
Cc1c(C(=O)Nc2ccc(S(N)(=O)=O)cc2)oc2ccc(Cl)cc12 | 7.3 | 103.0 | -3.7 | 3.5 | ·
O=P(CCCO)(Cc1ccccc1)Cc1ccccc1 | -1.5 | 94.0 | -7.3 | -3.2 | ·
Cc1ccc(NC(=O)CSc2nnc(C3CC3)n2C)cc1S(=O)(=O)N1CCCCC1 | -0.1 | 95.0 | -2.7 | -1.4 | ·
COCCNc1c(-c2cc3ccc(C)c(C)c3[nH]c2=O)nc2ccccn12 | -2.9 | 96.0 | -2.2 | -4.9 | ·
Cc1ccc(S(=O)(=O)N2CCN(Cc3ccccc3)CC2)cc1 | -6.3 | 8.0* | 1.3 | 2.2 | 92.0
CC(=O)c1ccc(N2CCN(S(=O)(=O)c3ccc4c(c3)CCC(=O)N4)CC2)cc1 | 3.8 | 99.0 | -17.4 | 1.0 | ·
CC(=O)Oc1c(S(=O)(=O)c2ccccc2)c(C)nn1C(C)(C)C | -2.7 | 91.0 | 0.1 | 1.0 | ·
Nc1nc(SCc2c(F)cccc2Cl)[nH]c(=O)c1-c1ccccc1 | 6.6 | 50.0* | 6.7 | -1.3 | 98.0
CCOc1cc(CNCCO)cc(Br)c1OCc1ccccc1Cl | -0.6 | 102.0 | 11.4 | 0.2 | ·
CCN=C1NC(c2ccc(C(F)(F)F)cc2)C(C(=O)OC)=C(C)N1Cc1ccccc1C(F)(F)F (configuration not stated) | 3.5 | · | · | 1.0 | ·
COc1cc2[nH]c(=S)nc(NC3CCCCCC3)c2cc1OC | 11.5 | 73.0* | -0.7 | -2.0 | 99.0
N#CCCSCc1ccc(C(=O)O)o1 | 2.8 | 68.0* | 1.3 | -1.3 | 99.0
CCOC(=O)N1CCN(C(=O)c2cnn3c(C)c(Cc4ccc(C)cc4)c(C)nc23)CC1 | · | 111.0 | 0.1 | · | 99.0
O=C1NN(c2ccc(Br)cc2)C(=O)/C1=C\c1ccc(O)cc1O | 45.9* | 98.0 | -8.2 | -1.0 | ·
Cc1ccc(NNC(N)=S)cc1Cl | 1.3 | 98.0 | 6.3 | -0.8 | ·
CN(Cc1ccccc1)C(=O)[C@@H]1CCCN1C(=O)[C@@H]1CCCN1C(=O)c1ccccc1 | 1.8 | 96.0 | -2.1 | 0.8 | ·
O=C(NCc1ccccc1Cl)c1ccc2ccccc2n1 | 4.0 | 99.0 | 17.3 | 0.6 | ·
O=C1c2ccccc2C(=O)N1SC1CCCCC1 | -1.8 | 100.0 | 87.1* | -0.3 | ·
SMILES | rCAG binder | ABCB6 inh MLPCN | Exocytosis inh | PG9 Ab binder | ABCB6 blocker 1
O=C(Nc1ccc(-n2nncc2-c2ccco2)cc1)c1cccc(F)c1 | 3.7 | 58.0* | 1.5 | 0.3 | 99.0
O=C(CSc1ccc(-c2ccccn2)nn1)N1CCCC1 | -1.8 | 103.0 | 0.2 | -0.3 | ·
NC(N)=Nc1nc(CSCC/C(N)=N/S(N)(=O)=O)cs1 | 1.1 | 72.0* | -4.1 | 0.2 | 97.0
C[C@H]1c2cccc(O)c2C(O)=C2C(=O)[C@]3(O)C(O)=C(C(N)=O)C(=O)[C@@H](N(C)C)C3[C@@H](O)C21 (some centres not stated) | 9.0 | 94.0 | -0.5 | -1.9 | ·
CC(=O)Nc1ccc(NC(=O)[C@H](C)NC(=O)c2ccco2)cc1 | -0.2 | 64.0* | -1.6 | 0.1 | 98.0
Cc1ccc(OCC(O)CNC(=O)c2ccccc2C(=O)O)cc1 (configuration not stated) | -4.9 | 71.0* | 0.1 | 1.3 | 99.0
CC(CN1CCCC1)OC(=O)COc1ccccc1 (configuration not stated) | -2.1 | 72.0* | 1.7 | 0.3 | 99.0
O=C(c1cccs1)N1CCCC(c2nc3c(nnn3Cc3cccc(Cl)c3)c(=O)[nH]2)C1 (configuration not stated) | 7.2 | 95.0 | 7.3 | -0.9 | ·
